Screens (PubChem)
Hits are enriched below; roughly 2% of the tested compounds scored in any of these assays.
LEDGF integ inh – blockers of LEDGF/p75-dependent integrase strand transfer – biochemical, TR-FRET, high throughput, primary screen. HIV-1 integrase (with human LEDGF/p75). TR-FRET IN-LEDGF/p75 DNA integration, Eu/Cy5. inhibition, % at 3.7 µM. 370,000 compounds, 0.64% hits. AID 743269, 2014;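 active means inhibition above the screen-wide mean plus 3 SD, cut at about 13% in these data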;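 further: signal is the Cy5 over europium emission ratio at 671 and 618 nm; 0% = plate median of compound wells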
MBD2 inh – inhibitors of MBD2 binding to methylated DNA, primary screen, biochemical, TR-FRET, DNA-binding domain, human. 370,000 compounds, 0.31% hits. MBD2 binding to methylated oligonucleotide. inhibition, % at 4.4 µM; in the data active means inhibition above about 13%
Rin1 Abl inh – inhibitors of Rin1-Abl protein binding, primary screen, biochemical, TR-FRET; Tyrosine-protein kinase ABL1 (Homo sapiens) + Ras and Rab interactor 1 (Homo sapiens), …; AID 588664, 2011; 360,000 compounds, 0.4% hits; inhibition, % at 7.35 µM; in the data active means inhibition above about 5%, passing the limit was not always enough
TCR CD3 inh – inhibitors of human TCR-CD3 interaction, primary screen, biochemical, fluorescence, TAMRA-labeled TCR probe | T-cell receptor (TCR) | inhibition, % at 9.4 µM | 360,000 compounds, 0.37% hits | AID 651800, 2012; in the data active means inhibition above about 19%;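 further: recombinant mutant TCR 2C K166C tagged with TAMRA read by polarization; 0% = receptor in buffer alone and 100% = receptor with positive control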
UHRF1 binding – UHRF1 methylated DNA binding inhibitors, primary screen, counter-screen for MBD2 inhibitor project, biochemical, TR-FRET, human UHRF1, single concentration; E3 ubiquitin-protein ligase UHRF1 (Homo sapiens), Q96T88; UHRF1 binding to methylated oligo; inhibition, % at 4.4 µM; 370,000 compounds, 0.75% hits; AID 687016, 2013; in the data active means inhibition above about 21%;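 further: UHRF1 SRA domain binding a hemimethylated CpG hairpin DNA probe; 0% = median of test compound wells and 100% = reference inhibitor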
Target sequence (Q96T88 whole entry, looked up, the tested form may be a part): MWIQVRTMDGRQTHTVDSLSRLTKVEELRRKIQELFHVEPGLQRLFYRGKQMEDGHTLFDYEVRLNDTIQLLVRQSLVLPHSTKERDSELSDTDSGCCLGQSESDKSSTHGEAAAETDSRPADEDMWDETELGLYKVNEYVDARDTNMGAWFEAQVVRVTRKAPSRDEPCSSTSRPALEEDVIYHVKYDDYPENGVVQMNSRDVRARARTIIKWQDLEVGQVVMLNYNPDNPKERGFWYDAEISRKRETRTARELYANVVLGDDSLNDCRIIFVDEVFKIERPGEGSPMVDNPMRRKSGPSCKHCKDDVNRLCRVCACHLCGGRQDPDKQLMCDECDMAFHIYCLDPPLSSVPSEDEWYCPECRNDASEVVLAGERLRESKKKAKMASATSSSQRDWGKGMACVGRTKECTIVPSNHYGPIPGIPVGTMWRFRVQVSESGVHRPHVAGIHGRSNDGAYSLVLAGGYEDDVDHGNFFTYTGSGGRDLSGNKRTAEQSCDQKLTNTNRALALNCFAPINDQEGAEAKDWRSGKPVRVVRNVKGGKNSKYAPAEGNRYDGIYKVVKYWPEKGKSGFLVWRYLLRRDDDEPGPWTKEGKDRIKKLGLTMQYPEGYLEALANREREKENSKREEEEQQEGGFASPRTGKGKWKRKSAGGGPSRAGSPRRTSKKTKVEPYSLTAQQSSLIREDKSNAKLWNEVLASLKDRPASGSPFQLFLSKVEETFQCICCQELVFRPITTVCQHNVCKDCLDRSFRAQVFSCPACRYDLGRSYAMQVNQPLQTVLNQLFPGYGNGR
Rin1 Abl conf – Rin1-Abl binding inhibitor retest, confirmation, biochemical, TR-FRET | shares compounds with Rin1 Abl inh | purified proteins | inhibition, % at 7.35 µM | 1,300 compounds, 49% hits
GFP quench – GFP fluorescence inhibitors and quenchers, artefact control for Rin1-Abl interaction inhibitor project, biochemical; shares compounds with Rin1 Abl inh; inhibitors/quenchers counterscreen; inhibition, % at 6.75 µM; 1,300 compounds, 8.5% hits; AID 602125, 2011;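 further: ABL1-eGFP fusion protein alone without its partner RIN1-SBP; 0% = protein with vehicle and 100% = wells lacking protein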
Starred values were filed as active, the others as inactive; nt = no result given. Unless noted, no stated cut-off is given here; in the data, active means inhibition above about 6.5%; inactive means the rest.

SMILES	LEDGF integ inh	MBD2 inh	Rin1 Abl inh	TCR CD3 inh	UHRF1 binding	Rin1 Abl conf	GFP quench
Cc1nc(-c2ccc(C(=O)N3CCCC3)cc2)cs1	-4	10	6.2*	1	3	-1	0
Nc1nc(-c2ccco2)cs1	6	4	6	-2	3	nt	nt
COc1cc(CNCCc2ccc(F)cc2)ccc1OCc1ccc(Cl)nc1	2	5	12*	-3	7	11*	1
Cc1n[nH]c(C)c1CCNC(=O)C1CCC(=O)N(CCc2cccc(F)c2)C1 (stereo not drawn)	-2	3	3	-9	22*	nt	nt
COc1ccc(N2CCCN(CC(=O)Nc3ccccc3C)CC2)cc1	-4	2	nt	nt	-4	nt	nt
Cc1cc2c(=O)cc(-c3ccccc3)oc2c(C(=O)O)c1C	8	10	-4	-3	3	nt	nt
Cc1nn(CC(=O)Nc2ccc(C(=O)N3CCCC3)cc2)c(=O)c2ccccc12	0	1	9.9*	-4	1	7.4*	2
Oc1c(CN2CCCCC2)cc(COCc2ccccc2)c2cccnc12	-5	-3	14*	-6	-8	6	1
COC(=O)[C@]12C[C@H](CC(=O)N3CCSCC3)C(=O)N(Cc3ccc4c(c3)OCO4)C1=C[C@H](COCc1ccccc1)O[C@@H]2C	0	-6	nt	4	-3	nt	nt
Cc1cc(C)c(NC(=O)CNC(=O)COC(=O)CN2C(=O)NC3(CCCC3)C2=O)c(C)c1	3	-6	0	3	0	nt	nt
Cc1cccc(CSc2nnc(-c3ccco3)o2)c1	-5	4	0	4	-3	nt	nt
COc1ccc(C=O)c(OC)c1	5	-6	1	9	2	nt	nt
CCCC(=O)Nc1cc(S(=O)(=O)N2CCCCC2)ccc1N1CCOCC1	4	4	2	-12	21*	nt	nt
COc1ccc(/C=N/N2C(=O)CN(C(=O)c3ccccc3)C2c2ccc(OC)cc2)cc1 (stereo not drawn)	0	-2	5.8*	-7	-4	-4	-1
COc1cc2c(C(=O)N3CCN(c4ccccc4F)CC3)cn(C)c(=O)c2cc1OC	-4	0	8.9*	3	0	12*	1
C[C@H](CO)N1C[C@H](C)[C@@H](CN(C)Cc2ccc(Oc3ccccc3)cc2)Oc2c(NC(=O)c3ccncc3)cccc2C1=O	6	6	30*	-9	6	28*	1
COc1ccc(CNC(=O)COC(=O)CCCOc2ccc(Cl)cc2Cl)cc1OC	-1	-2	10*	2	-2	-1	1
O=C(Cc1ccccc1)NN1C(=O)C2C3C=CC([C@@H]2C1=O)C31CC1 (stereo partly drawn)	-1	-5	-3	5	-1	nt	nt
CC(=O)c1c(C)cc(C)c(CSc2nnc(-c3ccco3)o2)c1C	-2	-2	5.4*	0	1	-3	-2
O=C1NN(c2ccc(Cl)c(Cl)c2)C(=O)/C1=C/c1ccc(-c2ccccc2C(=O)O)o1	1	4	-1	-4	7	nt	nt
